# Test results as given in PubChem BioAssay AID2763 (National Center for Advancing Translational Sciences (NCATS), 2010).
# Results filed as inconclusive are left out. Calls of active or inactive are those of the source. The call rests on the fitted dose curve; in most records, active means well fitted inhibition curve with a large enough effect; inconclusive means small, poorly fitted or top-dose-only effect, or effect the other way; inactive means no such curve, though single readings can be large or run the other way.
# Experiment: Concentration response confirmation VP16 counterscreen for inhibitors of ROR gamma transcriptional activity; further: nearly all actives have a fitted effect of over 70% in size
# Details: Drosophila S2 Gal4-VP16 UAS-luciferase, luminescence, 20 h; series mostly up to 46.1 µM; activity change, negative = inhibition: at the top concentration
# Method in brief: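 Drosophila Schneider cells stably carrying Gal4-VP16 under metallothionein promoter plus UAS-Photinus luciferase. Compound preincubated 1 hr, then 700 uM copper sulfate induction for 20 hr at ambient temperature; luminescence read.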
# On the % scale 0 is the no-effect control and ±100 the full control effect; potency means the concentration at half of the fitted maximal effect.
SMILES,"activity change, negative = inhibition",Potency
CCN(CC)c1ccc(/C=N/n2c(-c3ccccc3Br)n[nH]c2=S)cc1,12.6% (inactive),–
O=C1CC(c2ccc(F)cc2)CC(O)=C1C1NCCc2ccccc21 (stereo not given),1.75% (inactive),–
COc1nc(N/N=C/c2cc3c(cc2Br)OCO3)nc(N2CCOCC2)n1,2.66% (inactive),–
Cc1nn(-c2ccccc2)c(C)c1C(=O)Nc1nnc(-c2ccco2)o1,–,1.25 µM (active)
Cc1ccc(NC(=O)CCN2CCN(C)CC2)cc1,3.53% (inactive),–
O=C(O)/C=C/C(=O)Nc1ccccc1SC(F)(F)F,4.95% (inactive),–
CC(C)(C)S(=O)(=O)c1cnc2c(-c3ccc(F)cc3)cnn2c1N,–,12.5 µM (active)
CCn1cc(C(=O)O)c(=O)c2cc(F)c(N3CCN(C(=S)NC(=O)c4ccccc4C)CC3)cc21,6.87% (inactive),–
COc1ccc(-c2cc(C(=O)NNC3=NCCC3)c3c(C)nn(-c4ccccc4)c3n2)cc1,–,2.5 µM (active)
Cc1cccc(-c2ocnc2C(=O)Nc2ccccc2NC(=O)c2ccccn2)c1,–,7.91 µM (active)
COc1ccc(C(=O)Nc2ccc(NC(=O)c3cccs3)cn2)cc1,6.08% (inactive),–
S=c1[nH]nc(-c2cc(-c3ccccn3)nc3ccccc23)o1,20.8% (inactive),–
Cc1cc(Br)c2nc3c(c(C(=O)O)c2c1)CCCCC3,-16.4% (inactive),–
Cc1ccc(Oc2nc(-c3ccccn3)nc3ccccc23)cc1,–,3.53 µM (active)
CN(Cc1nc2ccccc2c(=O)[nH]1)Cc1nc2ccsc2c(=O)[nH]1,–,4.99 µM (active)
COC(=O)c1ccc2nc(Nc3nc4ccc(F)cc4s3)sc2c1,–,5.6 µM (active)
CCNC(=O)CCc1nc(-c2ccc(C(C)(C)C)cc2)no1,–,4.45 µM (active)
CCCCc1nnc(NC(=O)CS(=O)(=O)Cc2ccccc2)s1,7.82% (inactive),–

SMILES,"activity change, negative = inhibition",Potency
CCOc1ccc(OCc2cccc(C(=O)O)c2)cc1,–,8.88 µM (active)
Cc1sc2ncnc(Sc3nnc4sc5ccccc5n34)c2c1C,-7.34% (inactive),–
COc1cccc(/C=C2\SC(=S)N(CCCC(=O)N3CCCC3)C2=O)c1,11.6% (inactive),–
CCCCCCn1ccc(=N)cc1,–,11.2 µM (active)
CCn1nc(C)c(CN2CCC(n3nccc3NC(=O)c3ccc4c(c3)OCO4)CC2)c1C,-1.39% (inactive),–
O=C(CCCN1C(=O)/C(=C/c2ccccc2Cl)SC1=S)NNC(=O)c1ccc(Cl)cc1Cl,–,4.45 µM (active)
COc1cc(C2c3cc4c(cc3C(OC3OC5COC(c6cccs6)OC5C(O)C3O)C3COC(=O)C23)OCO4)cc(OC)c1O (stereo not given),–,25 µM (active)
Cc1cc(C)c(S(=O)(=O)NCCn2ccc3ccccc32)c(C)c1,-83.6% (inactive),–
Cc1cc(C)nc(-n2nc(C)cc2NC(=O)CNC(C)c2ccccc2)n1 (stereo not given),–,19.9 µM (active)
O=C(COc1ccccc1Cl)NCCCN1CCOCC1,-6.78% (inactive),–
Cc1ccc(-n2[nH]c3c4c(ccc3c2=O)C(=O)c2ccccc2C4=O)cc1,3.45% (inactive),–
Cc1ccc(OCCn2cc(C(=S)N3CCCC3)c3ccccc32)cc1C,–,25 µM (active)
CCOC(=O)[C@@H]1[C@H]2COc3ccccc3[C@@H]2N2C(=O)N(c3ccc(OC)cc3)C(=O)[C@@]12C,4.72% (inactive),–
COc1cccc(CNS(=O)(=O)c2ccc3c(c2)CCN3C(=O)C2CC2)c1,-7.99% (inactive),–
NC(=O)/C=C/C(=O)Nc1ccc(Cl)cc1,–,8.88 µM (active)
O=[N+]([O-])c1cc2c(cc1/C=N/Nc1nc(Nc3ccccc3)nc(N3CCCCC3)n1)OCO2,11.4% (inactive),–
O=c1oc2c3c(nn2c2ccccc12)CCCC3,14.9% (inactive),–
